Among the test systems are SR leukemia; RPMI-8226 leukemia; OVCAR-8 ovarian; OVCAR-5 ovarian; OVCAR-4 ovarian; SK-OV-3 ovarian; IGROV1 ovarian; OVCAR-3 ovarian; HS 578T breast; NCI/ADR-RES ovarian; T-47D breast; BT-549 breast; MDA-MB-435 melanoma; SW-620 colon; MCF7 breast; HCT-116 colon; HCC-2998 colon; KM12 colon.
What all share (assay): NCI-60 one-dose screen, 48 h (100 = growth as untreated, 0 = no growth, -100 = all killed)
Common to all, as to settings: 10 µM unless noted

This is part of a sample that, as a whole, favours compounds with a hit. Of some 83,000 tested, about 20% had one in any assay.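 In brief: 96-well plates, 48 h treatment, single concentration, percent growth endpoint.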 A number with no mark means an inactive call. Active and inactive are the calls of the source. The calls were made as follows: active = growth percent below 10; inactive = the rest.

Turning to `CC1COCC(C)N1C1=C(Cl)C(=O)c2ccccc2C1=O` (centres undefined), the growth in the assay with SR leukemia was 41.6%; in the assay on RPMI-8226 leukemia it was 52.5%; with OVCAR-8 ovarian, 47.4%; in the assay with OVCAR-5 ovarian, 106%; in the assay on OVCAR-4 ovarian, -4.76% (active); in the assay on SK-OV-3 ovarian, 95.9%. For the same compound, the growth was 50.4% in the assay with IGROV1 ovarian; 46.1% with OVCAR-3 ovarian; 100% in the assay with HS 578T breast; 76.8% in the assay on NCI/ADR-RES ovarian; -55.2% (active) in the assay on T-47D breast; 76% with BT-549 breast. Besides, the growth was 29.6% in the assay on MDA-MB-435 melanoma; 42.6% with SW-620 colon; 50.8% in the assay on MCF7 breast; -9.39% (active) in the assay on HCT-116 colon; 101% in the assay on HCC-2998 colon; 89% in the assay with KM12 colon.
Regarding `CC(C)CSc1oc(-c2ccccc2)nc1S(=O)(=O)c1ccccc1`, the growth in the assay with SR leukemia was 91.7%; with RPMI-8226 leukemia, 85.9%; in the assay with OVCAR-8 ovarian it was 94.7%; in the assay on OVCAR-5 ovarian, 110%; in the assay on OVCAR-4 ovarian, 86.6%; in the assay with SK-OV-3 ovarian, 87%. Further, the growth with IGROV1 ovarian is 94.5%; with OVCAR-3 ovarian, 97.2%; in the assay on HS 578T breast, 96.6%; in the assay with NCI/ADR-RES ovarian it was 82.2%; in the assay with T-47D breast it was 62.4%; with BT-549 breast it was 102%. The growth in the assay on MDA-MB-435 melanoma is 105%; in the assay with SW-620 colon, 97.2%; with MCF7 breast it was 92.3%; with HCT-116 colon, 81.9%; in the assay with HCC-2998 colon, 100%; with KM12 colon, 96%.
`COc1cccc(Nc2ccnc3[nH]c4ccc([N+](=O)[O-])cc4c23)c1`: the growth in the assay on SR leukemia is 31.5%; in the assay with RPMI-8226 leukemia, 65.2%; in the assay with OVCAR-8 ovarian, 32.2%; in the assay on OVCAR-5 ovarian it was 110%; with OVCAR-4 ovarian, 27.2%; in the assay with SK-OV-3 ovarian, 47.5%. Besides, the growth was 33.1% in the assay with IGROV1 ovarian; 46.9% with OVCAR-3 ovarian; 27.8% in the assay on HS 578T breast; 44.4% with NCI/ADR-RES ovarian; 41.8% in the assay with T-47D breast; 80.3% with BT-549 breast. For the same compound, the growth with MDA-MB-435 melanoma was -24.4% (active); in the assay on SW-620 colon it was 56.5%; in the assay on MCF7 breast it was 19.7%; in the assay on HCT-116 colon it was 24.5%; in the assay on HCC-2998 colon it was 84.8%; with KM12 colon it was 27.2%.
In the case of `Cc1ccc(-c2cc(C(=O)N3N=C(c4ccc(N)cc4)CC3c3ccc(Cl)cc3)c3ccccc3n2)cc1` (centres undefined), the growth with SR leukemia is 11.2%; with RPMI-8226 leukemia, 19.9%; in the assay with OVCAR-8 ovarian, 25.7%; with OVCAR-5 ovarian, 75.2%; with OVCAR-4 ovarian, 69%; in the assay with SK-OV-3 ovarian, 34.2%. The growth was 47.4% in the assay with IGROV1 ovarian; 14.6% in the assay on OVCAR-3 ovarian; 6.64% (active) in the assay with HS 578T breast; 21.7% in the assay with NCI/ADR-RES ovarian; 35.9% with T-47D breast; 30.8% with BT-549 breast. For the same compound, the growth in the assay on MDA-MB-435 melanoma is -61.7% (active); in the assay on SW-620 colon, 33.8%; with MCF7 breast, 17.8%; with HCT-116 colon, 11.8%; in the assay on HCC-2998 colon, 37.9%; in the assay with KM12 colon, 27.9%.
Take `C=CCOC(=O)C1=C(C)NC(=O)NC1c1c(Cl)n(C)c2ccccc12` (centres undefined): the growth in the assay with SR leukemia is 97.9%; with RPMI-8226 leukemia it was 81.3%; in the assay on OVCAR-8 ovarian, 102%; in the assay on OVCAR-5 ovarian, 96%; in the assay on OVCAR-4 ovarian it was 103%; in the assay on SK-OV-3 ovarian it was 94.5%. Moreover, the growth is 107% in the assay on IGROV1 ovarian; 104% in the assay with OVCAR-3 ovarian; 98.8% with HS 578T breast; 99.2% in the assay on NCI/ADR-RES ovarian; 92.5% in the assay on T-47D breast; 99.1% in the assay on BT-549 breast. Moreover, the growth with MDA-MB-435 melanoma is 103%; with SW-620 colon, 98.6%; in the assay on MCF7 breast it was 94.8%; in the assay with HCT-116 colon it was 93.4%; in the assay with HCC-2998 colon, 104%; in the assay with KM12 colon it was 102%.
As for `COc1cc2nc(Nc3cccc(F)c3)nc(Nc3cc(C)[nH]n3)c2cc1OC`, the growth was -9.83% [20 µM] (active) with SR leukemia; -41.7% [20 µM] (active) in the assay with RPMI-8226 leukemia; -42.5% [20 µM] (active) in the assay with OVCAR-8 ovarian; -100% [20 µM] (active) in the assay on OVCAR-5 ovarian; -88.2% [20 µM] (active) in the assay on OVCAR-4 ovarian; -90% [20 µM] (active) with SK-OV-3 ovarian. Also, the growth in the assay with IGROV1 ovarian is -96.1% [20 µM] (active); in the assay on OVCAR-3 ovarian, -80.2% [20 µM] (active); in the assay with HS 578T breast, -59.3% [20 µM] (active); in the assay on NCI/ADR-RES ovarian, -57.8% [20 µM] (active); with T-47D breast, -45.8% [20 µM] (active); in the assay with BT-549 breast, -83.8% [20 µM] (active). Besides, the growth in the assay on MDA-MB-435 melanoma is -88.7% [20 µM] (active); in the assay on SW-620 colon it was -58.9% [20 µM] (active); with MCF7 breast, -66% [20 µM] (active); in the assay with HCT-116 colon, -68.2% [20 µM] (active); with HCC-2998 colon it was -88.3% [20 µM] (active); with KM12 colon it was -69.2% [20 µM] (active).
Consider `COCC[C@H]1CCC/C=C/[C@@H]2C[C@H](O)C[C@H]2[C@H](O)/C=C/C(=O)O1`, for which the growth in the assay with SR leukemia was 2.43% (active); in the assay with RPMI-8226 leukemia it was 11.1%; in the assay with OVCAR-8 ovarian, 5.65% (active); with OVCAR-5 ovarian it was 9.73% (active); in the assay with OVCAR-4 ovarian, 26.6%; in the assay with SK-OV-3 ovarian, 33.6%. In addition, the growth in the assay with IGROV1 ovarian is 16.1%; with OVCAR-3 ovarian, -47.8% (active); with HS 578T breast, 30.1%; in the assay on NCI/ADR-RES ovarian it was 3% (active); in the assay on T-47D breast, -10.9% (active); in the assay on BT-549 breast, 5.84% (active). The growth with MDA-MB-435 melanoma is 9.56% (active); in the assay with SW-620 colon, -20.8% (active); with MCF7 breast it was -8.53% (active); with HCT-116 colon, -66.7% (active); with HCC-2998 colon, 2.4% (active); in the assay on KM12 colon it was -51.4% (active).
With `Cc1nc2sc(C(=O)Nc3ccc(Cl)cc3)c(N)c2cc1C(O)c1ccccc1` (centres undefined), the growth in the assay with SR leukemia was 11%; in the assay on RPMI-8226 leukemia it was 15.5%; in the assay on OVCAR-8 ovarian it was 49.7%; in the assay on OVCAR-5 ovarian, 59.6%; in the assay with OVCAR-4 ovarian, 64.9%; with SK-OV-3 ovarian it was 51.3%. The growth with IGROV1 ovarian was 53.9%; in the assay on OVCAR-3 ovarian, 5.14% (active); in the assay with HS 578T breast it was 26.8%; in the assay on NCI/ADR-RES ovarian it was 25.8%; in the assay on T-47D breast, 40.8%; in the assay on BT-549 breast, 59.2%. Also, the growth with MDA-MB-435 melanoma was -12.6% (active); in the assay on SW-620 colon, 25.1%; in the assay on MCF7 breast it was 21.1%; in the assay on HCT-116 colon it was 25.9%; in the assay on HCC-2998 colon, 62.5%; in the assay with KM12 colon, 21.7%.

For the origin of these results see PubChem BioAssay (NCI).
